In the supplement of paper PMC10849652:
The full data set covers some 7,900 targets. This sample favours those with a hit. About 0.6% of all pairs of compound and target were hits. Values without a mark were called inactive.

Compound: Cc1ccc(C(=O)N(CCCN)[C@@H](c2nc3cc(Cl)ccc3c(=O)n2Cc2ccccc2)C(C)C)cc1 [ispinesib]
Assay: log2 fold change, soluble protein after heating vs DMSO (PISA); higher = thermal stabilisation; K562 cells, 10 uM, 30 min; active = over 0.2 and 3.5 SD of the protein, either way, in both replicates (recomputed)
Outline: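 For each measurement, 10 μM compound was applied for 30 min to K562 cells at 2×10^6 cells/mL. Aliquots were heated for 3 min across 48°C-58°C, pooled, and extracted in PBS with 0.5% NP-40 at 4°C; the supernatant after 21,000xg for 90 min was soluble protein. This was quantified by TMTpro 16plex LC-MS/MS with channel sums equalised, and thermal stability was reported relative to control samples from duplicates, on a log2 fold-change scale.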

UniProt Q9H467, sequence (Q9H467 whole entry, looked up): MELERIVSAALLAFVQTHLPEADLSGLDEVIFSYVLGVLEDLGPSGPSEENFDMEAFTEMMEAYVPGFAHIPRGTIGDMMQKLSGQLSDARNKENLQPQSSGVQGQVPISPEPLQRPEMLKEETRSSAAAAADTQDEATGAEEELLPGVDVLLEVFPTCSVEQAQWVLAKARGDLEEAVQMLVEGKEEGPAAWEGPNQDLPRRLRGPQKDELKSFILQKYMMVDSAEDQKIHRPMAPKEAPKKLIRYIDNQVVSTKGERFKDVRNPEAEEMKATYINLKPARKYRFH
UniProt Q14320, sequence (Q14320 whole entry, looked up): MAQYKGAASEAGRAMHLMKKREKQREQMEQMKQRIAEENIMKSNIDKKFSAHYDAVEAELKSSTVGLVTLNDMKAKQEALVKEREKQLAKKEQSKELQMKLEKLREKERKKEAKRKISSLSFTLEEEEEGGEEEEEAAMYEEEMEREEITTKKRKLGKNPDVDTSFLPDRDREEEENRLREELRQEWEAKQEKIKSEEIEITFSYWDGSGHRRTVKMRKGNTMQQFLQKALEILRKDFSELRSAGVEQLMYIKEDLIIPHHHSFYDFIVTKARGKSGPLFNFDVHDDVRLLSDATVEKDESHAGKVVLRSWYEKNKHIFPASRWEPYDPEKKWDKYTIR
UniProt Q04637, sequence (Q04637 whole entry, looked up): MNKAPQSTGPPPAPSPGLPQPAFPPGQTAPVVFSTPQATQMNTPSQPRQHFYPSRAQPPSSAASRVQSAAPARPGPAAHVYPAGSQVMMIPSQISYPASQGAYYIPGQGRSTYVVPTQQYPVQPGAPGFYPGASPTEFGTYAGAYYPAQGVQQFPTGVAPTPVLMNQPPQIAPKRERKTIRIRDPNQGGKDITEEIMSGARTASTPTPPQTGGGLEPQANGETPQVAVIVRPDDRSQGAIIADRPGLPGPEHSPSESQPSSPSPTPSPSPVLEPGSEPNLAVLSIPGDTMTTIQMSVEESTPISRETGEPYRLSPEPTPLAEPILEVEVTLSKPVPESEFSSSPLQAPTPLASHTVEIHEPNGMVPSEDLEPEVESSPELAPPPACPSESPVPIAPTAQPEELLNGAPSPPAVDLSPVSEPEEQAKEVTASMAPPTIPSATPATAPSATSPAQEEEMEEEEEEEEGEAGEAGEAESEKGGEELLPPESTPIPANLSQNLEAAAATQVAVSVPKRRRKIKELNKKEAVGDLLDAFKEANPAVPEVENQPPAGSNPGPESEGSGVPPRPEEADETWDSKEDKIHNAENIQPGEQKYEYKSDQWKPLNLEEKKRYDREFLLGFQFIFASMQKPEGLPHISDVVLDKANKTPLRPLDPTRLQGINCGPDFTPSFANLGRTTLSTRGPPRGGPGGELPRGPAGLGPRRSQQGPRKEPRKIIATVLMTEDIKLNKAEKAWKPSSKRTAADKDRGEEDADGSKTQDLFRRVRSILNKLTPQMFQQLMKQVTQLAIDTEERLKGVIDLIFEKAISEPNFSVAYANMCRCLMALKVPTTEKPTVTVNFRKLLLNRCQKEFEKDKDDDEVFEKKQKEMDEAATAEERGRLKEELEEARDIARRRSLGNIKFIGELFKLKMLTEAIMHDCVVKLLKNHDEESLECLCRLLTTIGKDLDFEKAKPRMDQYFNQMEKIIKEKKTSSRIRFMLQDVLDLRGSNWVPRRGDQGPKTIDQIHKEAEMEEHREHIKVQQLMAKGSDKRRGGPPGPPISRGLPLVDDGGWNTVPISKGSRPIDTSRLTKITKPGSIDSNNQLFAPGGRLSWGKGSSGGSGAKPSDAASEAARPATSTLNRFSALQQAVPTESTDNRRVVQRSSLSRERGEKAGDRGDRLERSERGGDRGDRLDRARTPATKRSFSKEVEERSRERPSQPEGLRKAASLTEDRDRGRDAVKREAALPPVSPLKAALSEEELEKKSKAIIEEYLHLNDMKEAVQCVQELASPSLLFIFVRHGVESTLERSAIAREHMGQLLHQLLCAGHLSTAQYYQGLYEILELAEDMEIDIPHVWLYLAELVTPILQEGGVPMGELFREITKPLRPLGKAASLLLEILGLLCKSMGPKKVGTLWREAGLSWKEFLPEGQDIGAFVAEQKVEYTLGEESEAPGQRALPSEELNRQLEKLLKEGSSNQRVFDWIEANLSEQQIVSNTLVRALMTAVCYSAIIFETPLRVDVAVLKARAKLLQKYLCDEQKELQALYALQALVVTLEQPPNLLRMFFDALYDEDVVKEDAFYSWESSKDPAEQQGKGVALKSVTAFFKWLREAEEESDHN
UniProt P50402, sequence (P50402 whole entry, looked up): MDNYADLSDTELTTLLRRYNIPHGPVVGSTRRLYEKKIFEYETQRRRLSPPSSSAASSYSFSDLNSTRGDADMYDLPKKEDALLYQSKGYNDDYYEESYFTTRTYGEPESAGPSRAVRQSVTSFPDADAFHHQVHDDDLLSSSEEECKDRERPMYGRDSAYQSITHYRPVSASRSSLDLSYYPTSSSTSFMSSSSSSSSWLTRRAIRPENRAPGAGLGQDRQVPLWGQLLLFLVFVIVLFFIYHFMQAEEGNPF
UniProt Q5QJE6, sequence (Q5QJE6 whole entry, looked up): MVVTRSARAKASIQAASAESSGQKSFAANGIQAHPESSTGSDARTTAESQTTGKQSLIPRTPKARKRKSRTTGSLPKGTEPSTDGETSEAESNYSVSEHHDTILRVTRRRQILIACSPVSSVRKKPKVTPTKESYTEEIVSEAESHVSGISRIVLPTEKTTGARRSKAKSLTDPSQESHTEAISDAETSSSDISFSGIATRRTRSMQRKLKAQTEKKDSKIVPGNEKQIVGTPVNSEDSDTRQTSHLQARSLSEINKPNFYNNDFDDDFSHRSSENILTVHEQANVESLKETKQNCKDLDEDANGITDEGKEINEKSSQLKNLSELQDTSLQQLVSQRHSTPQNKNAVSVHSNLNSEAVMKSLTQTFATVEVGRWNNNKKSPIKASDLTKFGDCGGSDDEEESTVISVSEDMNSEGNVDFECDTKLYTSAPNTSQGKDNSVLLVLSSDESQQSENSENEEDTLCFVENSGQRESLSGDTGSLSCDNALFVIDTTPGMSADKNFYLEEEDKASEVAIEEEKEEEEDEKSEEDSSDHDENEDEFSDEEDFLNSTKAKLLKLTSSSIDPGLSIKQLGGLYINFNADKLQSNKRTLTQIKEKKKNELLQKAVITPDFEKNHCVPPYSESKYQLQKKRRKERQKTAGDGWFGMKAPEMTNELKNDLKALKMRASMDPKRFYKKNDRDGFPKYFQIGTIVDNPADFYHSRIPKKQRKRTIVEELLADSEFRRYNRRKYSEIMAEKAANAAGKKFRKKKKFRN
UniProt O00148, sequence (O00148 whole entry, looked up): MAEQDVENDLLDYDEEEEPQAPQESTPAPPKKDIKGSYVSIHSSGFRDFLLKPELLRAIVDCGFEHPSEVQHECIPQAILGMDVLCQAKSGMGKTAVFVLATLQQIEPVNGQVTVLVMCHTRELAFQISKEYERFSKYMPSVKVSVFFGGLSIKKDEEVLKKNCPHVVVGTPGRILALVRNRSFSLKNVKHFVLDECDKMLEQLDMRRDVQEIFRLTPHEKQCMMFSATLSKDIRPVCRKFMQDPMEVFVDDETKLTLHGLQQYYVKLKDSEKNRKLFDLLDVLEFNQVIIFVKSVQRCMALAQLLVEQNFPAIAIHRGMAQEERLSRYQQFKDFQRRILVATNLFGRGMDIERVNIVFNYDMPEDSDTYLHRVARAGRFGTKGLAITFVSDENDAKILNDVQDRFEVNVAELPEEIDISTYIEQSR
UniProt Q15075, sequence (Q15075 whole entry, looked up): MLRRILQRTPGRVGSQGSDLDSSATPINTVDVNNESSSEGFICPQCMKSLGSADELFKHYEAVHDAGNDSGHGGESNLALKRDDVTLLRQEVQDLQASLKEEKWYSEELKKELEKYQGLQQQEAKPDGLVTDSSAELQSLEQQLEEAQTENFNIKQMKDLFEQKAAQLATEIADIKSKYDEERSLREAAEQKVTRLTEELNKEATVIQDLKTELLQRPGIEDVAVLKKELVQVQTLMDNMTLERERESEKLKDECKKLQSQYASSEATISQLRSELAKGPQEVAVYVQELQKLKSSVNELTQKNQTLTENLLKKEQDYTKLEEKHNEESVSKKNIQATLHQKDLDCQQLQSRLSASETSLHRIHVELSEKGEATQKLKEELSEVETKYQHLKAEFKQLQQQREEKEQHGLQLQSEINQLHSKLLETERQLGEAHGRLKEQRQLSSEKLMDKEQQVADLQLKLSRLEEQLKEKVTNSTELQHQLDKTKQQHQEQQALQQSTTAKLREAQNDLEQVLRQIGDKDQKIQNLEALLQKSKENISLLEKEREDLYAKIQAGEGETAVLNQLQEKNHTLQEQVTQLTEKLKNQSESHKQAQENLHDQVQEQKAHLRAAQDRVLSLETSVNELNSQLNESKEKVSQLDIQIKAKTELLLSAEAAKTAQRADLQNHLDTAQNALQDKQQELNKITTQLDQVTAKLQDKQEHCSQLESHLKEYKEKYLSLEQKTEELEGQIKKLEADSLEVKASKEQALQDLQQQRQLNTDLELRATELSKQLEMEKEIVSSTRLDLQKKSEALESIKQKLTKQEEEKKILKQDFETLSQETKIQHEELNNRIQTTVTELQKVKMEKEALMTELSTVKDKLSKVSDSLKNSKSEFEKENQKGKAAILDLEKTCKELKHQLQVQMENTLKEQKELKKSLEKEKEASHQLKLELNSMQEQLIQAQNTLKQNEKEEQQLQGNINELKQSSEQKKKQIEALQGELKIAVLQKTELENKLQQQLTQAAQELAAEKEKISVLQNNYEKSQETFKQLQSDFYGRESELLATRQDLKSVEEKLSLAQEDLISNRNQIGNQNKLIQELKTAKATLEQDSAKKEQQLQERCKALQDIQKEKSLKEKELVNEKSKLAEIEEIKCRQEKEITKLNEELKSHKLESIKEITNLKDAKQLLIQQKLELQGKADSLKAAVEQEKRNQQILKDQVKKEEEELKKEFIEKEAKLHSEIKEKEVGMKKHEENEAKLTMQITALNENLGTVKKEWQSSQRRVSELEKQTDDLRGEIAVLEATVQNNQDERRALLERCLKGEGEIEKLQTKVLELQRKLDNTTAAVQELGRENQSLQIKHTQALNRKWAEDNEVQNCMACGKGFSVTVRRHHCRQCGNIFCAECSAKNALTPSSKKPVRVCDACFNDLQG

Target | log2 fold change
DAG1 (UniProt Q14118) | -0.001
DHX40 (UniProt Q8IX18) | -0.215
EDC4 (UniProt Q6P2E9) | -0.031
FAM118A (UniProt Q9NWS6) | 0.034
DTNBP1 (UniProt Q96EV8) | -0.073
DDX46 (UniProt Q7L014) | 0.197
EED, A0A5F9ZI63 | 0.019
FAM117A (UniProt Q9C073) | 0.024
DNTTIP2 (UniProt Q5QJE6) | -0.093
EEA1 (UniProt Q15075) | -0.22 (active)
DBR1 (UniProt Q9UK59) | 0.058
DOHH (UniProt Q9BU89) | -0.015
CTSA (UniProt P10619) | -0.237 (active)
DTYMK (UniProt P23919) | 0.032
DAB2 (UniProt P98082) | -0.091
EXTL2 (UniProt Q9UBQ6) | 0.108
DDOST (UniProt P39656) | 0.13
DDX39A (UniProt O00148) | -0.064

Target | log2 fold change
DTWD1 (UniProt Q8N5C7) | -0.001
DHFR (UniProt P00374) | -0.207
CTSV (UniProt O60911) | -0.453 (active)
EFCAB14 (UniProt O75071) | -0.004
CTNNB1 (UniProt P35222) | 0.078
EIF4G1 isoform 8 (UniProt Q04637) | -0.324
ERCC2 (UniProt P18074) | -0.045
DPH5 isoform 5 (UniProt Q9H2P9) | 0.076
ELOC (UniProt Q15369) | 0.134
CUEDC2 (UniProt Q9H467) | 0.024
FAM50A (UniProt Q14320) | 0.095
DHCR7 (UniProt Q9UBM7) | -0.056
DDB1 (UniProt Q16531) | 0.009
EMD (UniProt P50402) | -0.092
EHBP1L1 (UniProt Q8N3D4) | -0.047
EHD2 (UniProt Q9NZN4) | -0.007
DHCR24 (UniProt Q15392) | -0.053
DCTN1 isoform 4 (UniProt Q14203) | -0.141
